Test results reported in publication PMC11062922 (Nature Chemical Biology, 2023).
Read-outs that look alike come from different tables or passages of the source.

Assays:
Set-up in all cases: species or system human, MV4-11 + K-562 + COLO205 + SK-N-BE2 + OVCAR-8
ADRBK1 = settings: read-out: apparent Kd, n = 1
CDK6 = settings: read-out: apparent Kd, n = 1
CSNK1D = settings: read-out: apparent Kd; compound concentrations: 100 nM and 1000 nM (sheet 'Samples'), CATDS: 0.10143186295273; n = 1
CSNK1E = settings: read-out: apparent Kd; compound concentrations: 100 nM and 1000 nM (sheet 'Samples'), CATDS: 9.8095690794025595E-2; n = 1
MAPK14 = settings: read-out: apparent Kd; compound concentrations: 100 nM and 1000 nM (sheet 'Samples'), CATDS: 0.129413599974984; n = 1
PKN3 = settings: read-out: apparent Kd; compound concentrations: 100 nM and 1000 nM (sheet 'Samples'), CATDS: 0.541648596841942; n = 1
RIPK2 = settings: read-out: apparent Kd; compound concentrations: 100 nM and 1000 nM (sheet 'Samples'), CATDS: 0.18182932832718701; n = 1
TESK2 = settings: read-out: apparent Kd; compound concentrations: 100 nM and 1000 nM (sheet 'Samples'), CATDS: 8.5548681543300906E-2; n = 1
TNIK = settings: read-out: apparent Kd; compound concentrations: 100 nM and 1000 nM (sheet 'Samples'), CATDS: 8.6694751539446793E-2; n = 1
AKT2 = settings: read-out: apparent Kd; compound concentrations:100 nM and 1000 nM (sheet 'Samples'); n = 1
AKT3 = settings: read-out: apparent Kd; compound concentrations:100 nM and 1000 nM (sheet 'Samples'); n = 1
NQO1 = settings: read-out: apparent Kd; compound concentrations:100 nM and 1000 nM (sheet 'Samples'); n = 1
PKN2 = settings: read-out: apparent Kd; compound concentrations:100 nM and 1000 nM (sheet 'Samples'); n = 1
PRKCI = settings: read-out: apparent Kd; compound concentrations:100 nM and 1000 nM (sheet 'Samples'); n = 1
PRKG1 = settings: read-out: apparent Kd; compound concentrations:100 nM and 1000 nM (sheet 'Samples'); n = 1
ROCK2 = settings: read-out: apparent Kd; compound concentrations:100 nM and 1000 nM (sheet 'Samples'); n = 1
RPS6KB1 = settings: read-out: apparent Kd; compound concentrations:100 nM and 1000 nM (sheet 'Samples'); n = 1
TTN = settings: read-out: apparent Kd; compound concentrations:100 nM and 1000 nM (sheet 'Samples'); n = 1
ADK = settings: read-out: apparent Kd; compound concentrations:100 nM and 1000 nM (sheet 'Samples'); n = 1
PIK3CB = settings: read-out: apparent Kd; compound concentrations:100 nM and 1000 nM (sheet 'Samples'); n = 1
PIK3CD = settings: read-out: apparent Kd; compound concentrations:100 nM and 1000 nM (sheet 'Samples'); n = 1
RIOK2 = settings: read-out: apparent Kd; compound concentrations:100 nM and 1000 nM (sheet 'Samples'); n = 1
CAMK2B = settings: read-out: apparent Kd; compound concentrations:100 nM and 1000 nM (sheet 'Samples'); n = 1
CAMK2D = settings: read-out: apparent Kd; compound concentrations:100 nM and 1000 nM (sheet 'Samples'); n = 1
CSNK1G1 = settings: read-out: apparent Kd; compound concentrations:100 nM and 1000 nM (sheet 'Samples'); n = 1
EIF2AK1 = settings: read-out: apparent Kd; compound concentrations:100 nM and 1000 nM (sheet 'Samples'); n = 1
ERN2 = settings: read-out: apparent Kd; compound concentrations:100 nM and 1000 nM (sheet 'Samples'); n = 1
FN3KRP = settings: read-out: apparent Kd; compound concentrations:100 nM and 1000 nM (sheet 'Samples'); n = 1
FN3K = settings: read-out: apparent Kd; compound concentrations:100 nM and 1000 nM (sheet 'Samples'); n = 1
ICK = settings: read-out: apparent Kd; compound concentrations:100 nM and 1000 nM (sheet 'Samples'); n = 1
LATS1 = settings: read-out: apparent Kd; compound concentrations:100 nM and 1000 nM (sheet 'Samples'); n = 1
MAP2K1 = settings: read-out: apparent Kd; compound concentrations: 100 nM and 1000 nM (sheet 'Samples'), CATDS: 0.123510753631687; n = 1
MAP2K2 = settings: read-out: apparent Kd; compound concentrations:100 nM and 1000 nM (sheet 'Samples'); n = 1
MAPK3 = settings: read-out: apparent Kd; compound concentrations:100 nM and 1000 nM (sheet 'Samples'); n = 1
NEK2 = settings: read-out: apparent Kd; compound concentrations:100 nM and 1000 nM (sheet 'Samples'); n = 1
NQO2 = settings: read-out: apparent Kd; compound concentrations:100 nM and 1000 nM (sheet 'Samples'); n = 1
NUAK1 = settings: read-out: apparent Kd; compound concentrations:100 nM and 1000 nM (sheet 'Samples'); n = 1
PAK6 = settings: read-out: apparent Kd; compound concentrations:100 nM and 1000 nM (sheet 'Samples'); n = 1
PBK = settings: read-out: apparent Kd; compound concentrations:100 nM and 1000 nM (sheet 'Samples'); n = 1
PDXK = settings: read-out: apparent Kd; compound concentrations:100 nM and 1000 nM (sheet 'Samples'); n = 1
PFKP = settings: read-out: apparent Kd; compound concentrations:100 nM and 1000 nM (sheet 'Samples'); n = 1
PRKX;PRKY = settings: read-out: apparent Kd; compound concentrations:100 nM and 1000 nM (sheet 'Samples'); n = 1
TESK1 = settings: read-out: apparent Kd; compound concentrations:100 nM and 1000 nM (sheet 'Samples'); n = 1
TP53RK = settings: read-out: apparent Kd; compound concentrations:100 nM and 1000 nM (sheet 'Samples'); n = 1
[1] = compound concentrations:100 nM and 1000 nM (sheet 'Samples')

Nc1n[nH]c2nnc(-c3ccccc3)cc12 [SB-517389]
potency estimated from few doses (ADRBK1; [1]): 1380 nM
potency estimated from few doses (CDK6; [1]): 1870 nM

CCc1nc(-c2cccc(C)c2)c(-c2ccncc2)s1 [TPKI-106]
potency estimated from few doses (ADRBK1; compound concentrations: 100 nM and 1000 nM (sheet 'Samples'), CATDS: 9.0460214145081597E-2): 1680 nM
potency estimated from few doses (CDK6; compound concentrations: 100 nM and 1000 nM (sheet 'Samples'), CATDS: 8.6240814727830004E-2): 1950 nM
potency estimated from few doses (CSNK1D): 1230 nM
potency estimated from few doses (CSNK1E): 1340 nM
potency estimated from few doses (MAPK14): 691 nM
potency estimated from few doses (PKN3): 57.5 nM
potency estimated from few doses (RIPK2): 349 nM
potency estimated from few doses (TESK2): 2000 nM
potency estimated from few doses (TNIK): 1910 nM

CCn1c(-c2nonc2N)nc2cnc(Oc3cccc(NC(=O)c4ccc(OCCN5CCOCC5)cc4)c3)cc21.Cl [GSK269962B]
potency estimated from few doses (ADRBK1; [1]): 1480 nM
potency estimated from few doses (AKT2): 2180 nM
potency estimated from few doses (AKT3): 1600 nM
potency estimated from few doses (NQO1): 175 nM
potency estimated from few doses (PKN2): 1850 nM
potency estimated from few doses (PRKCI): 1970 nM
potency estimated from few doses (PRKG1): 70.3 nM
potency estimated from few doses (ROCK2): 294 nM
potency estimated from few doses (RPS6KB1): 719 nM
potency estimated from few doses (TTN): 388 nM

O=c1cc(N2CCOCC2)nc2n(Cc3cccc4ccccc34)ccn12 [GSK2333389A]
potency estimated from few doses (ADK): 889 nM
potency estimated from few doses (PIK3CB): 16.1 nM
potency estimated from few doses (PIK3CD): 214 nM
potency estimated from few doses (RIOK2): 1890 nM

C[C@@H](c1ccccc1)[C@@H](C(=O)Nc1ccc(I)cc1F)N1C(=O)N[C@H](c2ccc(OC[C@H](O)CO)cc2)C1=O [RO5068760-000]
potency estimated from few doses (ADK): 1000 nM
potency estimated from few doses (CAMK2B): 544 nM
potency estimated from few doses (CAMK2D): 450 nM
potency estimated from few doses (CSNK1G1): 2040 nM
potency estimated from few doses (EIF2AK1): 1390 nM
potency estimated from few doses (ERN2): 1170 nM
potency estimated from few doses (FN3KRP): 959 nM
potency estimated from few doses (FN3K): 1200 nM
potency estimated from few doses (ICK): 1310 nM
potency estimated from few doses (LATS1): 1760 nM
potency estimated from few doses (MAP2K1): 183 nM
potency estimated from few doses (MAP2K2): 165 nM
potency estimated from few doses (MAPK3): 1330 nM
potency estimated from few doses (NEK2): 1570 nM
potency estimated from few doses (NQO2): 787 nM
potency estimated from few doses (NUAK1): 1920 nM
potency estimated from few doses (PAK6): 1730 nM
potency estimated from few doses (PBK): 2030 nM
potency estimated from few doses (PDXK): 612 nM
potency estimated from few doses (PFKP): 2220 nM
potency estimated from few doses (PRKX;PRKY): 1130 nM
potency estimated from few doses (TESK1): 543 nM
potency estimated from few doses (TP53RK): 1620 nM
